Tg IFNy HTS – blocks Toxoplasma gondii growth in the presence of IFN-gamma | activity change, negative = inhibition, % (concentration not given with the values) | Toxoplasma gondii growth in IFN-gamma-treated host cells; stronger effect = lower value | 69,000 compounds, 3.8% hits; in the data active = activity change below about -70%, passing the limit was not always enough;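 also: host cells are HeLa cells infected with Toxoplasma gondii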
Hits are given with their value; 0 = inactive. Many of the other results were omitted from the sample, so hits are more common in it than they were.

SMILES	Tg IFNy HTS
COc1ccc(C2(C(=O)N3CCCC(N(C)C)CC3)CCCC2)cc1 (stereo not drawn)	0
O=C(c1ccccc1)c1c(Cl)cc(C(F)(F)F)cc1Cl	0
CC(C)CC(NC(=O)c1ccccc1F)c1nc2cccnc2n1C (stereo not drawn)	0
OC(CNC1Cc2ccccc2C1)COc1ccc(F)cc1 (stereo not drawn)	0
COc1ccc(NC(=O)c2nnn(Cc3nc(-c4ccc(C)cc4)oc3C)c2C)cc1	-95
O=C(C[C@H]1CC[C@@H](NC(=O)c2cccnc2)[C@H](CO)O1)NCc1ccc(Cl)c(Cl)c1	0
CC1CCN(c2ncnc3c2cnn3CC(=O)Nc2ccccc2C(F)(F)F)CC1	-81.1
Cc1ccc(C2c3[nH]c4ccccc4c3CCN2C(=O)c2ccnn2C)cc1 (stereo not drawn)	0
Clc1cc(Cl)c(OCC#CI)cc1Cl	0
CC1CCN(S(=O)(=O)c2ccc3c(ccc(=O)n3CC(=O)NC3CC3)c2)CC1	0
COc1cccc(C(=O)N2CCN(Cc3ccc4nsnc4c3)CC2)c1	0
Brc1ccc2[nH]c3c(Br)cc(Br)cc3c2c1	0
C[C@H](CO)N1C[C@H](C)[C@@H](CN(C)CC2CC2)OCCCC[C@H](C)Oc2ccc(NC(=O)c3ccccc3)cc2C1=O	0
CC1CCCN(C(=O)c2nc(-c3ccc(Cl)cc3)n3c2CCCCC3)C1 (stereo not drawn)	-96.6
CCCC(=O)N1CC2(CCN(S(C)(=O)=O)CC2)c2c([nH]c3cc(OC)ccc23)[C@H]1CO	0
CCc1ccc(NC(=O)N2CCC3(CC2)c2cccn2-c2ccc(C)cc2N3CC)cc1	0
CC(C)(C)c1ccc(C(=O)NCc2ccccc2-n2ccnc2)c(=O)[nH]1	0
O=C(/C=C/c1ccccc1)c1ccc(O)cc1O	0
C[C@H](CO)N1C[C@H](C)[C@H](CN(C)S(=O)(=O)c2ccc(Cl)cc2)Oc2c(NC(=O)Nc3ccc(F)cc3)cccc2C1=O	-81
CCOC(=O)C1CCN(C(=O)c2nc(-c3ccc(Cl)cc3)n3c2CCCCC3)CC1	0
O=C(Nc1ccc(OC(F)(F)F)cc1)c1cnn(-c2ccc(Cl)cc2)c1C(F)(F)F	-86.3
O[C@@H]1C[C@H]2CN(c3ncccc3C(F)(F)F)C[C@H]2C[C@@H]1O	0
Cc1cccc(Nc2nc(-c3nnc(-c4ccccc4)o3)nc3ccccc23)c1	0
COc1ccccc1Cc1cncc(N2CC(C(=O)O)C2)n1	0
CCOc1ccccc1NC(=O)c1ccc(COc2cccc(C)c2)o1	0
SMILES	Tg IFNy HTS
CCC(=O)N1CCc2c([nH]c3ccccc23)C12C(=O)Nc1ccc(Br)cc12 (stereo not drawn)	0
Cc1cccc(NC(=O)N2CCC(c3nc(C(=O)N4CCCC4)c(C)o3)CC2)c1	0
Cc1ccccc1NC(=O)Cn1ncc2c(N3CCN(c4ccccc4)CC3)ncnc21	0
Cc1nc(N2CCCC2)nc(N2CC(c3cccnc3)C2)c1C	0
O=C(Nc1cccc(Cl)c1)N[C@H]1CC[C@@H](CCn2cc(Cc3ccccc3)nn2)O[C@@H]1CO	0
O=C1N(c2ccccc2)CC12CCN(S(=O)(=O)c1ccc(F)cc1)CC2	0
CCN1C(=O)CCCC12CCCN(C(=O)Nc1ccc(C)cc1)C2 (stereo not drawn)	0
CC(C)NC(=O)Cn1c(=O)cc(-c2nc(C3CC3)no2)c2ccccc21	0
Cc1ccc(-n2ncc3c(-n4nc(C)cc4NC(=O)C4CCCC4)ncnc32)c(C)c1	-106
Cn1ccnc1SCCn1ccnc1-c1ccccc1C(=O)O	0
O=c1ccc2cc(S(=O)(=O)NCCN(Cc3ccco3)C3CCCC3)ccc2[nH]1	0
CC(C)Cc1cc(C(=O)N2CCNCC2C(=O)N2CCOCC2)n(C)n1 (stereo not drawn)	0
CCn1ccnc1CN1CCCC(c2cncc(-c3cccc(Cl)c3)n2)C1 (stereo not drawn)	-109.7
CCN1c2cc(Cl)ccc2C(=O)NC12CCN(C(=O)NCc1ccc(F)cc1)CC2	0
C[C@@H]1CN([C@@H](C)CO)C(=O)c2c(c3ccccc3n2C)-c2ccccc2CO[C@@H]1CN(C)C(=O)[C@@H](Cc1ccccc1)N(C)C	0
Cc1nc(CN2CCN(C(=O)c3nccc4ccccc34)CC2)cs1	0
O=C(NC(NC(=S)Nc1ccc(F)c([N+](=O)[O-])c1)C(Cl)(Cl)Cl)C(c1ccccc1)c1ccccc1 (stereo not drawn)	-81
C[C@H](CO)N1C[C@H](C)[C@@H](CN(C)C(=O)Nc2ccc3c(c2)OCO3)OCc2ccccc2-c2c(n(C)c3ccccc23)C1=O	0
CO[C@H]1CN(C)C(=O)c2ccc(NC(=O)c3cccc(F)c3)cc2OC[C@@H](C)NC[C@@H]1C	0
Cc1cc(C)cc(NC(=O)N2CCC3(CC2)CC(=O)c2ccccc2O3)c1	0
O=C(O)Cn1c2c(c3ccccc31)CCC2	-92.0
Cc1ccccc1C1CCCN1C(=O)Cn1nc(C(F)(F)F)cc1C (stereo not drawn)	0
OC(CSc1cccs1)CN1CCN(C(c2ccccc2)c2ccccc2)CC1 (stereo not drawn)	-94.1
Nc1cnc(-c2ccc(-c3ccn[nH]3)cc2)cn1	0
CC12CCC3c4ccc(O)cc4CCC3C1CCC2=O (stereo not drawn)	0
Cc1ccc(NC(=O)CC(=O)NCCN2CCCC2)cc1Cl	0
